# ATG4B inh: inhibitors of human ATG4B cysteine protease; AID 504462; 0.51% of 340,000 active; ATG4B cleavage of LC3-PLA2, NBD-HPC fluorescence, 1 h; Q9Y4P1; inhibition, % at 8.33 µM; in the data active = inhibition above about 40%
# Target sequence (Q9Y4P1 whole entry, looked up): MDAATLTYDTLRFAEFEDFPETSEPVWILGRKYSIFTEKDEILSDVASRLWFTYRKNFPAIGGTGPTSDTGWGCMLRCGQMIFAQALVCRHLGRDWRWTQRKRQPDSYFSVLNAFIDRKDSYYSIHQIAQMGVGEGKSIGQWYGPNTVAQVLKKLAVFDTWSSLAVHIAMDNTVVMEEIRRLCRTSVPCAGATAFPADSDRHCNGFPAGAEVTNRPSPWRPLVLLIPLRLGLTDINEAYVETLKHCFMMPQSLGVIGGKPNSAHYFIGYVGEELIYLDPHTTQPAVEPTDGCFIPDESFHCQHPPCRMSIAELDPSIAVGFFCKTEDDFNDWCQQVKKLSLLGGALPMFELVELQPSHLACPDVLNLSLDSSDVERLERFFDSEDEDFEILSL
# tim23-1 inh: inhibits growth of tim23-1 mutant yeast; S. cerevisiae tim23-1 growth, BacTiter-Glo luminescence, 24 h; inhibition, % at 20 µM; 1.3% of 330,000 active; AID 463212;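 active = growth inhibition of the mutant yeast at or above 50%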;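 note: temperature-sensitive mutant grown at 25 °C; plate controls were DMSO-treated mutant yeast for no effect and medium wells lacking yeast for full effect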
# PfHsp90 set2: growth inhibition of yeast expressing Plasmodium Hsp90; S. cerevisiae expressing PfHsp90, BacTiter-Glo ATP, 48 h; yeast lacking PDR1 and PDR3 efflux regulators; inhibition, % at 9.4 µM; 0.32% of 310,000 active; AID 504621;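 active = every replicate shows inhibition above about 80%, whatever the replicate mean, limit read from the data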;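 note: 0% = DMSO neutral controls and 100% = 20 µM radicicol positive controls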
# tim10-1 inh: inhibits growth of tim10-1 mutant yeast; S. cerevisiae tim10-1 ts strain growth, BacTiter-Glo, 24 h; inhibition, % at 20 µM; 2.2% of 330,000 active; AID 463190;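 active = inhibition of at least 40%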;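 note: mutant grown at 25 °C; 0% = DMSO wells with yeast and 100% = wells holding no yeast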
# SKKanGAS inh: inhibitors of SKKanGAS S. pyogenes growth in kanamycin (SK-promoter or general growth effect); AID 1662; 1.3% of 300,000 active; BacTiter-Glo, 6 h; inhibition, % at 7.5 µM;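 active = mean replicate score, as percent of positive control median, at least 50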;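 note: strain carries kanamycin resistance gene driven by streptokinase promoter and grows in 40 µg/ml kanamycin; loss of luminescence reflects streptokinase promoter inhibition or plain growth inhibition; 0% = median of DMSO wells and 100% = positive control at its reference dose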
# TIM10 inh: growth inhibitors of TIM10 yeast strain; S. cerevisiae TIM10 strain growth, BacTiter-Glo luminescence, 24 h; inhibition, % at 10 µM; 1.4% of 330,000 active; AID 463195;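 active = inhibition of 40% or more at the single tested concentration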;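 note: wild-type TIM10 isogenic control strain grown at permissive 25 °C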
# * = called active by the depositor; . = no result shown. Rows were chosen to be rich in hits. Some 4.7% of all compounds tested hit in one or more screens of this group.
SMILES,ATG4B inh,tim23-1 inh,PfHsp90 set2,tim10-1 inh,SKKanGAS inh,TIM10 inh
N#Cc1ccc(C(=O)Nc2nnc(-c3cccs3)o2)cc1,13,6,-43,10,52*,-21
Cn1c(SCC(N)=O)nnc1-c1ccccc1,4,7,-27,9,3,3
COc1ccc(NC(=O)NNC(=O)COc2ccc3cc(Br)ccc3c2)cc1,1,-15,-42,-11,-2,0
CC(C)(C)c1ccc(C(=O)CCCSC2=C(C#N)C(c3ccco3)C3=C(CCCC3=O)N2)cc1 (stereo not given),30,13,-4,6,.,15
CCn1c(CNc2ccc(Cl)cc2)nnc1SCc1ccc(C)cc1,-9,-5,81*,-3,9,-5
COc1cccc(/C=C/c2ccc3cccc(O)c3n2)c1OC,-7,17,-32,23,86*,17
O=c1c2ccccc2cnn1-c1nc2ccccc2[nH]1,-8,.,72,.,58*,.
Cc1cccc(-c2oc3ccccc3c2-c2ccc3c(c2)OCO3)c1,12,.,4,.,52*,.
Cc1ccc(C(c2nnnn2C2CCCCC2)N2CCc3ccccc32)cc1 (stereo not given),16,32,-13,27,20,24
O=C(Nc1ccc(-c2csc(Nc3ccc(Cl)cc3)n2)cc1)c1cc([N+](=O)[O-])cc(C(F)(F)F)c1,-7,25,-29,12,75*,-5
CC12CCC(C(=O)N(CC(O)CN3CCN(Cc4ccccc4)CC3)C1=O)C2(C)C (stereo not given),-13,2,.,-11,-1,8
Cc1cc(NC(c2ccc(Cl)cc2)c2ccc3cccnc3c2O)no1 (stereo not given),-6,44,101*,18,101*,17
O=c1c2cc(Br)ccc2nc(-c2ccc(Cl)cc2)n1O,3,.,16,.,89*,.
CCOC(=O)N1CCc2c(sc(NC(C)=O)c2C(N)=O)C1,3,-4,8,-14,-1,0
COC(=O)NC(=C(Cl)Cl)S(=O)(=O)c1ccccc1,5,-13,.,-5,.,-43
CCNC(=S)NS(=O)(=O)c1ccc(F)cc1,-2,2,9,-14,3,-5
Cc1ccc(Cn2c(Cc3ccccc3)nc3ccccc32)cc1,25,41,-42,32,69*,34
CCCCC(=O)NC(c1cccs1)c1cc(Cl)c2cccnc2c1O (stereo not given),2,44,103*,23,67*,13
CC(=O)Nc1ccc2nc(NC(=O)c3cccs3)sc2c1,-1,11,37,24,-8,23
Cc1cc(/C=C2\SC(=S)NC2=O)c(C)n1-c1ccc(O)cc1,16,36,97*,11,100*,16
Cc1ccc(C(=O)N2CCOCC2)cc1S(=O)(=O)N1CCOCC1,1,-3,11,6,51*,-8
O=C(CNC(=O)c1ccccc1)N/N=C/c1cccs1,-7,12,1,10,-3,15
COCC(=O)N/N=C\c1cccc(OC)c1OC/C=C/c1ccccc1,-9,37,-34,23,7,13
COc1ccc(CNc2oc(COc3ccccc3)nc2C#N)cc1,5,12,.,29,-6,-1
CC(=O)Nc1nc2c(c3c1c(=O)oc1ccccc13)CCCCC2,.,10,.,16,-1,9
CC(C)Oc1ccc(C(=O)Nc2ccc(Cl)c(S(=O)(=O)Nc3ccc(Cl)cc3)c2)cc1,5,24,-10,39,110*,29
CC(=O)Oc1ccc(C2=NN(c3ccccc3)C(c3ccccc3)C2)cc1 (stereo not given),-2,14,-19,19,65*,21
O=C(O)c1cccnc1SC1CC(=O)N(c2ccccc2)C1=O (stereo not given),-6,20,10,1,-1,-1
CC(C)C(C(=O)O)N1C(=O)/C(=C/C=C/c2ccco2)SC1=S (stereo not given),65*,7,18,6,0,4
